High-throughput results from PubChem.
Only some compounds are listed: those with a hit (about 12% of all), similar ones and a draw of the others.
SARS PLpro yeast: blocks SARS-CoV papain-like protease in a yeast assay; Potency, µM (top dose mostly 32.9 µM), without a hit: at the top dose activity, positive = growth rescue, hits mostly activators; S. cerevisiae expressing SARS-CoV PLpro, growth rescue; 0.19% of 330,000 active; calls by dose curve; note: 0% is about no effect; nearly all actives have a fitted effect of over 55% in size
Pf growth 96h: inhibits malaria parasite growth, 96 h | P. falciparum luciferase reporter growth, 96 h | Potency, µM (series often up to 28.7 µM), for the others: at the top dose activity change, negative = inhibition, most hits filed as inhibitors | 6.9% of 320,000 active; note: % is set by controls: 0 for no effect and ±100 for the full control effect
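Compounds incubated with erythrocytes infected by luciferase-expressing P. falciparum (2% hematocrit, 0.05% parasitemia final) for 96 hours, 37 C in 5% CO2. Growth inhibition scored as decreased luciferase luminescence.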
HCV inh: inhibitors of hepatitis C virus infection; Huh7.5.1 HCVcc-Cre infection, luciferase reporter, 44 h; AID 651820; 3.4% of 340,000 active; Potency, µM (doses to about 41.8 µM), for the others: at the highest dose activity change, negative = inhibition, usual class: inhibitors; note: % is set by controls: 0 for no effect and ±100 for the full control effect
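Compounds are dispensed onto cells plated 4 h earlier at 1,000 per well, with HCVcc-Cre virus (about 0.5 moi) added next. Following 44 h of culture, luminescent signal is measured for 15 sec after 15 min with substrate at room temperature.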
NS1 inh: inhibitors of influenza NS1 protein function; Potency, µM (titrated, usually from 46.1 µM), for the others: at the top dose activity, positive = more growth; 0.4% of 270,000 active; calls by dose curve; note: actives are rising curves; nearly all actives have a fitted effect of over 50% in size
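Read-out: OD600 growth recovery of NS1-expressing budding yeast. Cells grown overnight at 30C in -URA glucose medium, washed, resuspended and diluted 1:100 in 2% galactose assay medium, pH 6.0. Same strain lacking NS1 served as positive control.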
Pf growth 48h: P. falciparum growth inhibition at 48 hours (one generation) | AID 504832 | 5.9% of 310,000 active | Potency, µM (highest dose often 28.7 µM), inactives show at the highest dose activity change, negative = inhibition, hits mostly inhibitors | P. falciparum luciferase growth in erythrocytes, 48 h; note: % is set by controls: 0 for no effect and ±100 for the full control effect
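Erythrocytes infected with P. falciparum carrying an integrated firefly luciferase reporter (2% hematocrit, 0.1% parasitemia final) were exposed to compounds in RPMI 1640 with 0.5% Albumax at 37 C, 5% CO2. Growth inhibition was scored as reduced luminescence.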
AMA1-RON2 inh: inhibitors of Plasmodium falciparum AMA1-RON2 interaction; AlphaScreen AMA1-biotinylated RON2 peptide binding; Potency, µM (doses to about 58.2 µM), without a hit: at the highest dose activity change, negative = inhibition, usual class: inhibitors; 0.2% of 360,000 active; AID 720542;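 note: 0% = vehicle wells and -100% = peptide control; nearly all actives have a fitted effect of over 45% in size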
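AMA1 (3D7) with his tag at 25 nM final met compounds first, then biotinylated RON2 peptide at 25 nM; detection used donor plus acceptor beads, 10 µg/mL apiece, read by AlphaScreen after 30 min at room temperature.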
* = called active by the depositor; ? = inconclusive; . = no result shown; ! = a repeat was not active; [ ] = remark or other dose. Unless noted, calls come from the whole dose curve; as a rule, active = well fitted curve in the direction sought with a large enough effect; inconclusive = small, poorly fitted or top-dose-only effect, or another doubt; inactive = no such curve, though single readings can be large; an effect the other way counts as inactive or inconclusive. Potency is the fitted concentration of half-maximal effect.

SMILES	SARS PLpro yeast	Pf growth 96h	HCV inh	NS1 inh	Pf growth 48h	AMA1-RON2 inh
O=C(NN1CCOCC1)NC12CC3CC(CC(C3)C1)C2	0%	?	22%	-2%	?	-3%
Clc1ccc(OCCOCCNCc2ccccc2)cc1Cl	-5%	13µM*	4%	-28%	52%	-3%
Cc1ccc(-c2cc(C(F)F)n3ncc(C(=O)N4CCN(c5cccc(C)c5C)CC4)c3n2)cc1	.	-9%	32µM*	13%	-15%	9%
COc1ccc(N(CC(=O)N/N=C/c2ccco2)S(=O)(=O)c2ccccc2)cc1Cl	0%	?	-25%	0%	-28%	7%
Cc1cc2nc(/N=C(\N)NC(=O)C(C)C)nc(C)c2cc1C	-1%	2.6µM*	11µM*	0%	2.6µM*	16%
CCOC(=O)c1cc(C#N)c(N2CCN(C(=O)c3cccc(C(F)(F)F)c3)CC2)nc1C(F)(F)F	2%	?	8.9µM*	12%	5.9µM*	1%
Cc1cccc(C(=O)Nc2cc(S(=O)(=O)N3CCOCC3)ccc2N2CCCC2)c1	0%	?	?	.	?	17%
Cc1ccc(NC(=O)ON=C2CCCC2)cc1	.	20%	3%	-31%	4.7µM*	9%
Cc1ccc(S(=O)(=O)c2cccc(S(=O)(=O)N3CCCC3)c2)cc1S(=O)(=O)N1CCCC1	-5%	87%	16µM*	?	-34%	12%
CCOc1ccc(S(=O)(=O)N2CCN(C(=O)c3cc(-c4ccccc4)nn3-c3ccccc3)CC2)cc1	-5%	?	?	.	?	-10%
CCCCNC(=S)N(C)/N=C/c1sc(N2CCCCC2)nc1-c1cccs1	-17%	12µM*	-13%	6%	10µM*	.
Cc1nc(-c2cc(-c3nc(-c4cc(C(F)(F)F)cc(C(F)(F)F)c4)no3)no2)cs1	1%	31%	10%	-2%	24%	-2%
CC(=O)N1CC(=O)N=C1SCC(=O)Nc1nc(-c2ccccc2)c(-c2ccccc2)s1	?	?	?	2%	15µM*	-16%
COC(=O)c1ccc(OCC(O)CN2CCc3cc(OC)c(OC)cc3C2c2ccccc2)cc1 (configuration not stated)	1%	10µM*	7.9µM*	-25%	?	?
Cc1ccc(-c2nc(CS(=O)CC(=O)NCCN(CC(C)C)CC(C)C)c(C)o2)cc1 (configuration not stated)	19%	11%	11µM*!	9%	8%	-1%
O=C(CCc1c[nH]c2ccccc12)N[C@@H](Cc1c[nH]c2ccc(O)cc12)C(=O)O	1%	4.7µM*	11%	5%	3.7µM*	4%
CCOc1ccccc1NC(=O)c1cc(-c2ccccn2)nc2ccccc12	-2%	?	-1%	.	15µM*	8%
CC(NC(=O)c1ccncc1)c1ccc(Cl)cc1Cl (configuration not stated)	1%	7%	-3%	8%	-1%	15%
CCc1c(C)c(C#N)c2nc3ccccc3n2c1NCC1CCCO1 (configuration not stated)	5%	.	-7%	1%	1.7µM*	2%
CCN1C(=O)[C@@H]2[C@@H](c3ccc(SC4CCCCC4)cc3)N3CCCC[C@@]3(C(=O)OC)[C@@H]2C1=O	3%	12µM*	-4%	.	?	-6%
O=[N+]([O-])c1ccc(NCc2ccccc2N2CCC(CO)CC2)nc1	-2%	-12%	-14%	-3%	0%[0.00184 µM]	0%
COc1ccc(CN2CCN(c3ccc(F)cc3)CC2)c(OC)c1OC	15%	23%	?	1%	-5%	-10%
CC(C)(C)C1CCc2c(sc(NC(=O)c3cc(C4CC4)on3)c2C#N)C1 (configuration not stated)	-1%	2%	6%	-108%	.	16%
COC(=O)N(C)C[C@H]1OCc2cn(nn2)CCCC(=O)N([C@@H](C)CO)C[C@@H]1C	.	.	.	.	.	3%
Cn1c(Cl)nc2c1c(=O)n(Cc1cccc(Br)c1)c(=O)n2C	-11%	57%	13µM*	-5%	-18%	3%
SMILES	SARS PLpro yeast	Pf growth 96h	HCV inh	NS1 inh	Pf growth 48h	AMA1-RON2 inh
O=C(CCc1ccccc1)Nc1cc(C(=O)O)cc(C(=O)O)c1	-1%	1.5µM*	7%	4%	24%	-1%
CCC(C)n1nccc1NC(=O)C(C)OC(=O)c1cc2ccccc2[nH]1 (configuration not stated)	0%	.	?	-8%	?	?
COc1ccc(CN(C)CC(=O)Nc2cccc(S(=O)(=O)N3CCCC3)c2)cc1F	1%	.	?	.	.	1%
CC(=O)Nc1ccc(NC2CCCCC2NS(=O)(=O)c2ccc(Cl)cc2)cc1 (configuration not stated)	0%	4%	-13%	-18%	3%	-8%
COc1cc2c3c(c1)C(C)=CC(C)(C)N3C(=O)C2=O	-2%	33%	-10%	-36%	-11%	?
O=C(Nc1ccncc1)Nc1cc(Cl)ccc1Cl	3%	-1%	-8%	17%	?	3%
O=C(NCc1ccco1)c1cc2nc(-c3ccc4c(c3)OCO4)cc(C(F)(F)F)n2n1	-4%	?	?	-12%	?	9%
COc1ccc(-c2nc(N)c3ncn([C@H]4O[C@@H](CO)[C@@H](O)[C@@H]4O)c3n2)cc1	.	.	.	-8%	.	.
O=C(/C=C/c1ccc([N+](=O)[O-])cc1)N1CCN(S(=O)(=O)c2cccs2)CC1	1%	-5%	10%	1%	28%	-1%
C/C=C(\C)C(=O)NCCN1C2=NC[C@H](Cc3ccccc3)N2C[C@@H]1Cc1ccc(OC)cc1	.	.	12%	.	.	-4%
COc1ccccc1Nc1nc(Cl)nc(Nc2ccccc2OC)n1	4%	-26%	13µM*	.	-4%	-8%
O=C(NCc1cccnc1)NC1CC(=O)N(c2ccc3c(c2)OCCO3)C1 (configuration not stated)	0%	?	14%	.	4%	-7%
COc1ccc(CN(CC(=O)NC2CCCC2)C(=O)CCC(=O)Nc2nc(C)cs2)cc1	-4%	-5%	11%	-7%	-25%	6%
CN1CCc2c(sc(/N=C/c3c[nH]c4ccccc34)c2C(N)=O)C1	0%	3.7µM*	-7%	12%	4.1µM*	3%
Cc1nc(-c2ccccn2)nc(SCC(=O)c2ccc(F)cc2)c1Cl	-8%	?	?	-10%	?	85%
O=C(Cn1nnc2ccccc21)OCC(=O)c1ccc(F)cc1	1%	38%	15%	-6%	-1%	7%
Cc1c(-n2cc(C(=O)c3cc(Cl)ccc3O)cc(C#N)c2=O)c(=O)n(-c2ccccc2)n1C	-1%	0%	-2%	3%	0%	0%
CCSc1ccc([C@@H]2[C@H]3C(=O)N(CC)C(=O)[C@H]3[C@]3(C(=O)OC)CCCCN23)cc1OC	-5%	.	-1%	.	.	-18%
CC(=O)c1cc(CN2CCC(C(=O)Nc3ccc(-n4nc(C)cc4C)cc3)CC2)cs1	.	.	-30%	.	.	2%
Cc1sc2ncnc(N3CCC(C(=O)NNC(=O)COc4ccccc4Cl)CC3)c2c1C	-13%	?	?	.	12µM*	87%
CCOc1cc(C2NN=C(c3ccccc3)S2)ccc1OCc1ccccc1Cl (configuration not stated)	-5%	144%	?	-23%	137%	14%
